# Data reported in the supplement of paper PMC12636033.
# ± gives the standard deviation of the averaged measurements. The full ranking holds about 33,000 sequences; the median of “E-score (rank enrichment, -0.5 to 0.5)” is about -0.0043, and the highest 2% start at about 0.24. This excerpt belongs to a sample that is enriched for the highest values.
# Tested on: 2Sp-muMax20 (muMax20 with two 2,6-bis(methyl)pyridine Cys staples)
# Experiment: PBM 8-mer E-score (E-score (rank enrichment, -0.5 to 0.5)); higher = stronger preferential binding
# Description: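 Protein binding microarray (universal PBM chip covering all 10-mers in fixed probe flanks) with chemically synthesized human Max(13-93) bHLH-LZ analogs (not full-length Max) bearing noncanonical residues (hArg, Tha, Aib, Nle at 65) and aromatic Cys staples. Read-out per 8-mer (and its reverse complement): E-score (rank-based enrichment, -0.5 to 0.5) and Z-score of median probe intensity.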
row,Sequence,PBM 8-mer E-score
1,AATGAATA,0.259 ± 0.064
2,CAGAAAAC,0.0606 ± 0.042
3,TACGCGTA,0.0583 ± 0.054
4,TGTTAGAA,0.125 ± 0.12
5,TACCTCGA,-0.079 ± 0.12
6,CGTTGAAC,-0.0586 ± 0.068
7,GATACCTA,0.155 ± 0.013
8,CGTGGGTC,0.00478 ± 0.056
9,CCACGTTA,0.252 ± 0.044
10,AGGGCGAA,-0.00371 ± 0.021
11,AGCTAGAC,-0.14 ± 0.029
12,CACGCGGA,0.357 ± 0.015
13,CATCCCCA,0.145 ± 0.0068
14,CGTACACG,0.134 ± 0.035
15,CTCGTTAC,0.0748 ± 0.13
16,GATGCTGA,-0.077 ± 0.021
17,ACATTATG,0.147 ± 0.1
18,GACATGTA,0.217 ± 0.066
19,CTCGGTGC,-0.163 ± 0.12
20,CATTATAC,0.218 ± 0.0061
21,ACTGAACG,-0.181 ± 0.086
22,AATAAAAG,0.25 ± 0.074

row,Sequence,PBM 8-mer E-score
1,ATGCGTAA,0.238 ± 0.025
2,ATGCGCAA,0.184 ± 0.017
3,CGGCTTCC,-0.166 ± 0.13
4,ACGCCCCC,-0.168 ± 0.036
5,AAGCGCTC,0.0083 ± 0.034
6,ACGGGGCT,-0.148 ± 0.019
7,ATGCGTCG,-0.0304 ± 0.0076
8,CATGGCAG,0.0778 ± 0.016
9,ACGTGGTG,0.236 ± 0.017
10,ATGATAGC,0.278 ± 0.023
11,AAATATTA,0.28 ± 0.067
12,ATGTAGAG,0.0603 ± 0.063
13,ACGTGTAC,0.132 ± 0.017
14,GACTCTAC,-0.0372 ± 0.069
15,CAACCCAA,0.0124 ± 0.094
16,CCCCTTCC,-0.00527 ± 0.1
17,CGGATAGC,-0.0994 ± 0.018
18,GATAATCA,0.291 ± 0.0043
19,ATATAATG,0.235 ± 0.0039
20,CTTATGCA,0.0234 ± 0.047
21,GTGCATCA,0.0111 ± 0.045
22,TACATATA,0.262 ± 0.09

row,Sequence,PBM 8-mer E-score
1,CGTTAACA,0.0471 ± 0.048
2,GCTTTTTA,0.303 ± 0.013
3,ATCACGAT,0.00138 ± 0.12
4,CGGGTCAC,-0.118 ± 0.034
5,CACGCTCG,0.245 ± 0.0082
6,CAGCGTCC,-0.107 ± 0.044
7,TATGCCGA,-0.0358 ± 0.062
8,CCCCTCCA,0.236 ± 0.033
9,GAAGCCGA,-0.13 ± 0.0099
10,AAGGCCTA,0.00342 ± 0.048
11,CCGAGCCG,-0.298 ± 0.03
12,TGCCCAAA,-0.0856 ± 0.086
13,ATCATATA,0.254 ± 0.041
14,ACTACTAG,0.261 ± 0.086
15,CCGCACCG,-0.232 ± 0.037
16,CAATGGCG,0.02 ± 0.0014
17,GTATTTTA,0.0916 ± 0.055
18,ATTGTAGG,0.163 ± 0.04
19,CCAATAAA,0.211 ± 0.035
20,CTGATGTA,-0.072 ± 0.074
21,GCCCCCCC,-0.1861 ± 0.0003
22,CTATTATA,0.0957 ± 0.01

row,Sequence,PBM 8-mer E-score
1,AGGGCTCG,-0.212 ± 0.027
2,AGCGATGC,-0.00497 ± 0.044
3,GATGTGAA,0.177 ± 0.043
4,TGAACGAA,0.0338 ± 0.048
5,ATTCATTG,0.161 ± 0.087
6,ATCGAGAA,0.0729 ± 0.041
7,ATTATATA,0.199 ± 0.014
8,TAACATTA,0.114 ± 0.082
9,CCTTCACG,-0.0558 ± 0.019
10,CATGCACG,0.0888 ± 0.024
11,CATTCAAA,0.256 ± 0.027
12,AAACATAA,0.289 ± 0.0052
13,ACCACATA,0.0521 ± 0.076
14,AAATTCTT,0.0344 ± 0.11
15,CAATATGC,0.128 ± 0.021
16,ATGAGGGG,0.24 ± 0.05
17,CGCGTGCC,0.0851 ± 0.061
18,GTACACTA,-0.172 ± 0.087
19,AAAATAGA,0.242 ± 0.0042
20,ATGCGTAC,0.00487 ± 0.0049
21,AGGGTGGC,0.0126 ± 0.068
